# Screening data: PubChem, National Center for Advancing Translational Sciences (NCATS)
# Compounds with a hit are over-represented: about 11% of the library has one in this group of screens.
# Pf growth 48h: Primary qHTS for delayed death inhibitors of the malarial parasite plastid, 48 hour incubation; Potency, µM (doses to about 28.7 µM), inactives show at the highest dose activity change, negative = inhibition, most hits filed as inhibitors; P. falciparum luciferase growth in erythrocytes, 48 h; 310,000 tested, 5.9% active; AID 504832, 2011
#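 A one-generation exposure of luciferase-tagged malaria parasites in RPMI 1640/Albumax erythrocyte culture, 37 C and 5% CO2. Inhibition is inferred from decreased luminescence after adding detection reagent.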
# AmpC inh no detg: qHTS Inhibitors of AmpC Beta-Lactamase (assay without detergent); AmpC nitrocefin hydrolysis, absorbance 480 nm, 0.0001% Triton; Potency, µM (series often up to 57.1 µM), for inactives: top-dose activity change, negative = inhibition, hits mostly inhibitors; 330,000 tested, 0.52% active;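 note: plate controls were no compound for no effect and no enzyme for full effect; nearly all actives have a fitted effect of over 20% in size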
# Target sequence (P00811 whole entry, looked up): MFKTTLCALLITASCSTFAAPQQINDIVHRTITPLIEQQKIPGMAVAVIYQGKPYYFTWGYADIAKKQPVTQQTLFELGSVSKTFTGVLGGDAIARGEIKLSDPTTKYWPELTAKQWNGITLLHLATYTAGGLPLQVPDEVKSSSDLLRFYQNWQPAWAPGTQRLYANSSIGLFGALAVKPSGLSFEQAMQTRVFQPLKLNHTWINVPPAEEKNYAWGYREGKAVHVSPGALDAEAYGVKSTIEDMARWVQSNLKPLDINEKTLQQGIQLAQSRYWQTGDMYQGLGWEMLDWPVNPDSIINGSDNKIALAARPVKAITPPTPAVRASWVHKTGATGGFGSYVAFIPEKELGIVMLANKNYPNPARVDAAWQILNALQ
#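 AmpC (5.3 nM in the dispensed reagent) in 20 mM phosphate pH 7.0 with 0.01% (detergent screen) or 0.0001% Triton X-100 was preincubated with compounds for 15 min at room temperature. Nitrocefin was then added from an 800 uM solution, and hydrolysis was followed at 480 nm.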
# AMA1 RON2 block: qHTS for Inhibitors of AMA1-RON; Towards Development of Antimalarial Drug Lead: Primary Screen; AlphaScreen AMA1-biotinylated RON2 peptide binding; 360,000 tested, 0.2% active; Potency, µM (titrated, usually from 58.2 µM), without a hit: at the top dose activity change, negative = inhibition, usual class: inhibitors;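 note: 0% = vehicle wells and -100% = peptide control; nearly all actives have a fitted effect of over 45% in size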
#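 AMA1 (3D7) with his tag at 25 nM final met compounds first, then biotinylated RON2 peptide at 25 nM; detection used donor plus acceptor beads, 10 µg/mL apiece, read by AlphaScreen after 30 min at room temperature.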
# Pf growth 96h: Primary qHTS for delayed death inhibitors of the malarial parasite plastid, 96 hour incubation | P. falciparum luciferase reporter growth, 96 h | Potency, µM (series often up to 28.7 µM), for the others: at the highest dose activity change, negative = inhibition, actives largely listed as inhibitors | 320,000 tested, 6.9% active | AID 504834, 2011
#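 Parasite growth measured via integrated firefly luciferase reporter in P. falciparum. Infected erythrocytes at 2% hematocrit, 0.05% parasitemia final were treated 96 hours at 37 C under 5% CO2, and luminescence was read.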
# HCV inh: qHTS Assay for Inhibitors of Hepatitis C Virus (HCV); Huh7.5.1 HCVcc-Cre infection, luciferase reporter, 44 h; Potency, µM (top dose mostly 41.8 µM), for inactives: at the highest dose activity change, negative = inhibition, usual class: inhibitors; 340,000 tested, 3.4% active; AID 651820, 2012
#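 Infectious HCVcc-Cre (~0.5 moi) was added to cells just after compound, with cells seeded 4 h earlier at 1,000 per well. Luciferase activity after 44 h culture reported infection; substrate was incubated 15 min at room temperature before reading.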
# AmpC detergent: qHTS Inhibitors of AmpC Beta-Lactamase (assay with detergent); P00811; AmpC hydrolysis of nitrocefin, absorbance 480 nm, 0.01% Triton; Potency, µM (series often up to 114 µM), inactives show at the top dose activity change, negative = inhibition, actives largely listed as inhibitors; 370,000 tested, 0.041% active; AID 485294, 2010;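 note: 0% = no-compound wells and -100% = no-enzyme wells; nearly all actives have a fitted effect of over 25% in size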
#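 AmpC (5.3 nM in the dispensed reagent) in 20 mM phosphate pH 7.0 with 0.01% (detergent screen) or 0.0001% Triton X-100 was preincubated with compounds for 15 min at room temperature. Nitrocefin was then added from an 800 uM solution, and hydrolysis was followed at 480 nm.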
# * marks the source's active call; other numbers are inactive results; ? = inconclusive; · = no result shown; ! = not active in a repeat; [ ] = another dose, or the depositor's remark. Calls come from the whole dose curve; as a rule, active = well fitted curve in the direction sought with a large enough effect; inconclusive = small, poorly fitted or top-dose-only effect, or another doubt; inactive = no such curve, though single readings can be large; an effect the other way counts as inactive or inconclusive. Unless noted, % is set by controls: 0 for no effect and ±100 for the full control effect; potency is the fitted concentration of half-maximal effect.
SMILES,Pf growth 48h,AmpC inh no detg,AMA1 RON2 block,Pf growth 96h,HCV inh,AmpC detergent
O=C(COc1ccc(S(=O)(=O)NC2CCCCC2)cc1)NC1CCCCC1,15µM*,-1%,-7%,?,1%,2%
CC(=O)Nc1ccc(C(=O)CSc2ncn(-c3ccccc3)n2)cc1,33%,2%,8%,13µM*,?,4%
Cc1c(Cl)cccc1NC(c1ccc(F)cc1)c1nnc(-c2ccccc2)o1 (stereo unspecified),·,·,·,·,·,8%
COc1ccc(-n2ncc(C(=O)NCCCN3CCCCC3)c2C2CCN(C(=O)OC(C)(C)C)CC2)cc1,·,·,·,·,·,20%
CCOC(=O)C1=C(CNCCc2ccc(Cl)cc2)NC(=O)NC1c1ccc2c(c1)OCO2 (stereo unspecified),7.4µM*,10%,-3%,·,?,-3%
COc1ccccc1C(=O)NCCC(=O)N1CCN(S(=O)(=O)c2ccc(Cl)cc2)CC1,?,83%,-7%,13µM*,12%,6%
COc1ccc(C)cc1S(=O)(=O)N1CCN(C(=O)c2ncoc2-c2cccc(F)c2)CC1,2%,63%,29%,0.66µM*,?,-6%
CCOc1ccc(N(Cc2ccc(OC)cc2)C(=O)c2ccco2)cc1,?,-3%,-2%,1%,-25%,-4%
COCCN(C(=S)Nc1cccc(OC)c1)C1CCN(C(C)C)CC1,1%,-13%,13%,13µM*,1%,3%
COc1ccc(/C=C2\Sc3ccc(C(=O)NCC4CCCO4)cc3N(C)C2=O)cc1 (stereo unspecified),?,72%,-8%,?,?,-11%
Clc1ccc(C(c2ccccc2)N2CCN(c3ccccn3)CC2)cc1 (stereo unspecified),?,-11%,?,6.6µM*,-15%,0%
CCOC(=O)Cn1c(-c2ccc(OC)cc2)c(-c2ccc(OC)cc2)nnc1=O,-19%,48%,?,231%,-13%,-7%
CCN1CCN(S(=O)(=O)c2ccc(Cl)c(C(=O)N(CC)Cc3ccccc3)c2)CC1,?,88%,6%,-1%,?,-13%
COc1ccccc1-n1c(SCC(=O)O)nc2c(sc(=S)n2-c2ccc(C)c(C)c2)c1=O,-2%,-21%,-2%,?,12%,3%
CCn1c(C(C)NC(C)=O)nc2ccccc21 (stereo unspecified),·,-4%,3%,?,17%,?
COc1ccc(C(=O)/C=C/C(=O)N(CC(=O)NC2CCCCC2)Cc2ccccc2OC)c(O)c1,9.3µM*,18%,0%,?,?,3%
COc1ccc(CN2CCN(S(=O)(=O)c3ccc(C)cc3)CC2)cc1Br,-8%,10%,-26%,·,32µM*,-3%
Cc1ccc2[nH]c(=O)c(CN(Cc3ccco3)S(=O)(=O)c3c(C)ccc4nsnc34)cc2c1,-8%,-21%,4%,10%,7.1µM*!,?
CC(C)(C)c1ccc(C(=O)N2CCN(Cc3cc(=O)n4nc(-c5ccccc5F)sc4n3)CC2)cc1,·,·,·,·,·,19%
CCOC(=O)c1c(C)[nH]c(C)c1S(=O)(=O)N1CCCC(C(=O)Nc2ccccc2OCC)C1 (stereo unspecified),·,·,·,·,·,4%
O=C(N/N=C\c1cccc([N+](=O)[O-])c1O)C1COc2ccccc2O1 (stereo unspecified),-6%,-24%,-7%,-11%,-7%,6%
CCN(CC)C(=O)COc1coc(CN2CCN(c3ccccc3)CC2)cc1=O,-5%,16%,0%,10µM*,8%,-12%
CCCNC(=O)c1c(NC(=O)C2COc3ccccc3O2)sc2c1CCCC2 (stereo unspecified),5%,-21%,1%,10µM*,-6%,?
O=C(N/N=C(\c1ccccc1)c1ccccn1)c1cccc([N+](=O)[O-])c1,?,-29%,-2%,?,?,8%
CCOC(=O)c1c(-c2ccccc2)oc2cc(CN(C)C)c(O)c(CN(C)C)c12,·,·,-6%,·,10µM*,·
SMILES,Pf growth 48h,AmpC inh no detg,AMA1 RON2 block,Pf growth 96h,HCV inh,AmpC detergent
CCOc1cc(C(=O)N(Cc2nc(-c3ccc(C)cc3)no2)C(C)C)cc(OCC)c1OCC,·,·,·,·,·,6%
CCCCNC(=S)N1CCN(c2ccc(C(C)=O)cc2)CC1,?,-5%,0%,?,-1%,-14%
CC[C@H](C)[C@@H](NC(=O)O[C@@H]1C(=O)c2cc(Br)ccc2O[C@H]1c1ccc2c(c1)OCO2)C(=O)OC,31%,35µM*,·,21%,2%[8.37 µM],-8%
O=C(NCC(c1ccc2c(c1)OCO2)N1CCN(c2ccccc2)CC1)c1ccccc1 (stereo unspecified),·,·,·,·,·,-2%
COc1cccc(CNC(=O)c2ccc3c(c2)N(C)C(=O)C2CCCCN32)c1 (stereo unspecified),·,·,·,·,·,-8%
O=C(c1cc2ccccc2o1)N1CCN(c2ccccn2)CC1,4.7µM*,2%,4%,13µM*,2%,8%
Cc1c(Cl)cccc1NC(=O)Cn1cc(C(=O)C2CCCCC2)c2ccccc21,·,·,·,·,·,20%
COc1ccc(-c2c(-c3ccc(OCC(=O)NN)cc3O)n[nH]c2C(F)(F)F)cc1,9.3µM*,32%,45%,9.3µM*,-57%,0%
Cc1nc(-c2ccc(S(=O)(=O)Nc3ccc(C#N)cc3)cc2)co1,·,·,·,·,·,-4%
Cc1cc(C)cc(N(CC(=O)NCc2ccco2)C(=O)c2snc(C(N)=O)c2N)c1,-17%,-15%,-3%,4.7µM*,?,-3%
Cn1c(=O)c2c(nc(NCc3ccco3)n2C/C=C/c2ccccc2)n(C)c1=O,8.3µM*,12%,-6%,9.3µM*,2.5µM*,-16%
CCSc1ccc([C@@H]2[C@@H]3C(=O)N(C)C(=O)[C@@H]3[C@]3(C(=O)OC)CCCCN23)cc1OC,·,15%,-19%,·,-7%,·
Cc1ccc(SCc2cc(=O)[nH]c(Nc3nc(C)c4ccc(C)cc4n3)n2)cc1,48%,-27%,20%,?,2%,-10%
Cc1nn2cc(-c3ccc(OC(C)C)cc3)nc2s1,·,·,·,·,·,21%
COc1cc(C2NCC(c3ccc(Cl)cc3Cl)c3c2[nH]c2ccccc32)cc(OC)c1OC (stereo unspecified),13µM*,129%,?,12µM*,?,-2%
CC(C)CN(C[C@@H](OP(=O)(O)O)[C@H](Cc1ccccc1)NC(=O)O[C@@H]1CCOC1)S(=O)(=O)c1ccc(N)cc1,7%,·,·,-7%,·,·
CCCCCCN(C(=O)CCl)c1ccccc1,?,-10%,6%,?,5µM*,-1%
COc1cccc(CC(=O)Nc2cc(S(=O)(=O)N3CCOCC3)ccc2N2CCOCC2)c1,?,44%,11%,10µM*,11%,-3%
COC(=O)c1cn(NC(=O)c2ccc(OC)c(OC)c2)c(=O)c2ccccc12,?,?,6%,13µM*,3%,-6%
